# Screening data: PubChem BioAssay, The Scripps Research Institute Molecular Screening Center
# The list is not random: actives were taken first. Their share in the collection is about 4.8%.
# DAX1 inh-1 – NR0B1 (DAX1) inhibition | 0.99% of 340,000 active | HEK293 Gal4-DAX1 luciferase reporter, luminescence | inhibition, % at 6.75 µM | P51843;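 active = inhibition above the mean over all tested compounds plus 3 SD, cut at about 4.2% in these data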;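 note: inhibition shows as a rise in luminescence from relieved DAX1 repression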
# hcDAF-12 act – activates DAF-12 receptor from parasite H. contortus. 1.4% of 370,000 active. activation, % at 6.8 µM. HEK293 hcDAF-12 lit1-tk-luc reporter, luminescence; 0% DMSO, 100% Δ7-dafachronic acid;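 active = activation above the mean of all tested compounds plus 3 SD, cut at about 5.5% in these data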
# ssDAF12 agonist – activators of S. stercoralis DAF-12 nuclear receptor | HEK293 ssDAF-12/GRIP1 lit1-tk-luc reporter, luminescence; % of 3 µM dafachronic acid response | activation, % at 6.8 µM | 1% of 370,000 active;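 active = activation above the mean over all tested compounds plus 3 SD, cut at about 0.9% in these data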
# SMARCA2 activ – increases SMARCA2 function in MMTV reporter cells | MG213 cells, MMTV-luciferase reporter, dexamethasone, overnight | activation, % at 9.1 µM | 1% of 370,000 active; in the data active = activation above about 7.8%
# DAX1 inh-2 – blocks DAX1 repression of SF-1 activated StAR promoter; HEK293T StAR-luciferase reporter, SF-1/DAX-1 repression relief; inhibition, % at 6.8 µM; 1.1% of 370,000 active; AID 652010;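 active = inhibition above the mean over all tested compounds plus 3 SD, cut at about 3.6% in these data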;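 note: higher inhibition means more luminescence from relief of DAX-1 repression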
# hgDAF12 agonist – hgDAF-12 agonism, primary luciferase screen; AID 687014; HEK293 GAL4-hgDAF12 UAS-luciferase reporter, agonist luminescence; normalized to butyrate control; activation, % at 6.8 µM; 1.8% of 370,000 active;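 active = activation above a cutoff set at the mean of all screened compounds plus 3 SD, cut at about 10% in these data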
# LXR ag – activates human LXR-beta, counter-screen for hcDAF-12 agonists; shares compounds with hcDAF-12 act; HEK293 Gal4-LXR tk-luc reporter, luminescence, 24 h; normalized: DMSO 0%, positive control 100%; activation, % at 6.8 µM; 3,400 tested, under 10 active;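 active = mean percent activation of the reporter above a cutoff set as the average over tested compounds plus their standard deviation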
# Target sequence (P55055 whole entry, looked up, the tested form may be a part): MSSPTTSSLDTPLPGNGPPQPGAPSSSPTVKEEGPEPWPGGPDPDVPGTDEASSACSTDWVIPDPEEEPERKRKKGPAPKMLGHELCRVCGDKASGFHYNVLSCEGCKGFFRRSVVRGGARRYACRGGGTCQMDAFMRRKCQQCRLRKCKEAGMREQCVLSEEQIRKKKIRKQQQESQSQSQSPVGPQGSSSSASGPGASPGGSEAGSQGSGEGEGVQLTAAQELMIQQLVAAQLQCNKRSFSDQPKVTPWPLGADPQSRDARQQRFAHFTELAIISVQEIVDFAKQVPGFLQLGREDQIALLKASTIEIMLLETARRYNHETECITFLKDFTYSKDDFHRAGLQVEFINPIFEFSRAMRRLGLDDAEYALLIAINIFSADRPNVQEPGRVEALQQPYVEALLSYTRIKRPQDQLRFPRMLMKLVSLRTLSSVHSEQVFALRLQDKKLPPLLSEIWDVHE
# hcDAF12 ag – confirmation of H. contortus DAF-12 agonists; shares compounds with hcDAF-12 act; HEK293 hcDAF-12 lit1-tk-luc reporter, luminescence; % of Δ7-dafachronic acid response; activation, % at 6.8 µM; 61% of 3,400 active;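 active = mean activation across triplicate tests above the threshold derived from the earlier primary screen, cut at about 5.5% in these data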
# Numbers stand for hits; 0 = inactive; - = no result shown; ! = repeats disagree.
SMILES,DAX1 inh-1,hcDAF-12 act,ssDAF12 agonist,SMARCA2 activ,DAX1 inh-2,hgDAF12 agonist,LXR ag,hcDAF12 ag
CN=c1scc(-c2ccccc2F)n1/N=C/c1ccc(O)c(O)c1O,0,7.2,0,0,0,0,0,16
Cc1ccc(S(=O)(=O)N(CC(=O)NC2CCC(C)CC2)c2cc(C)cc(C)c2)cc1 (configuration not stated),-,0,0,0,0,0,-,-
CCOC(=O)Cc1nc(N2CCCN(C(C)=O)CC2)c2c(C)c(C(=O)OCC)sc2n1,-,6.9,0,0,0,0,0,0
c1ccc(-c2nc3ccccc3o2)nc1,0,0,0,0,0,0,-,-
O=C(NC1CCCCCC1)c1ccc(N2CCCC2=O)cc1,0,6.7,0,0,0,11.2,0,0
COc1cc(C(=O)NC2CCCCN(Cc3ccc(Cl)cc3)C2=O)cc(OC)c1OC (configuration not stated),-,0,0,0,0,0,-,-
CSCCn1c(C(C)(C)C)cc(C(=O)O)c1C,0,0,0,0,0,0,-,-
COc1ccc(-c2cc(C(=O)OCC(=O)c3c(N)n(C)c(=O)n(C)c3=O)c3ccccc3n2)cc1,0,0,0,0,0,0,-,-
Cc1ccc(/C=N/Nc2cccc3cccnc23)c(O)c1,0,7.5,0,0,0,0,0,17
C=CCSc1cc(C)nc2c(-c3ccccc3)cnn12,4.9,12,2.9,0,0,12,0,6.9
Nc1nc2c(-c3ccc(Br)cc3)nnn2c2ccccc12,0,7.7,1.0,0,0,11,0,22
C[C@@H]1C=CCCO[C@]12C(=O)Nc1ccccc12,-,0,0,0,0,0,-,-
CC(C)(C)c1ccc(C2(C)NC(=O)NC2=O)cc1 (configuration not stated),0,8.7,0,0,0,0,0,0
N#C/C(=C(/O)CN1CCCC1)c1nc(-c2ccccc2)cs1,5.3,8.8,0,0,0,11.6,0,0
N#CC(Cc1ccc(OC(F)F)cc1)c1nc2ccccc2[nH]1 (configuration not stated),0,0,0,0,0,0,-,-
COc1ccc(CN(C(=O)c2cc3ccccc3oc2=O)C2CCS(=O)(=O)C2)cc1 (configuration not stated),0,0,0,0,0,0,-,-
CC1CCC2(CCC(=O)N2CCCOC(=O)NC(C)(C)C)CC1 (configuration not stated),-,0,0,0,0,0,-,-
COc1ccc2c(C(=O)c3ccc(Cl)cc3)n(CCCC(N)=O)[n+]([O-])c2c1,0,6.9,0,0,0,0,0,0
O=C(NCCSCc1ccco1)Nc1ccccc1,0,9.8,0,0,0,0,0,0
CCCCn1nc2cc(C(=O)NCCc3cccs3)ccc2c1OCC,0,0,0,0,0,0,-,-
CCc1ccc(-c2nc(-c3ccncc3)no2)cc1,0,8.2,0,0,0,11,0,8.3
Cc1nc2sc(C(=O)NCc3ccc4c(c3)OCO4)c(N)c2c(C)c1Cl,-,0,0,0,0,0,-,-
CCN(CC)C(=O)CC[C@@H]1CC[C@]2(CCCN(C(=O)c3ccno3)C2)O1,-,0,0,0,0,0,-,-
O=S(=O)(NCc1c(Cl)cccc1Oc1ccccc1)c1ccccc1,0,20,0,0,0,0,0,0
Cc1cccc(-c2nnc(SCC(=O)N3CCOCC3)o2)c1,0,6.8,0,0,0,0,0,0
SMILES,DAX1 inh-1,hcDAF-12 act,ssDAF12 agonist,SMARCA2 activ,DAX1 inh-2,hgDAF12 agonist,LXR ag,hcDAF12 ag
CC(NC(=O)C(NC(=O)OCc1ccccc1)C(C)O)C(=O)OCc1ccccc1 (configuration not stated),-,0,0,0,0,0,-,-
CNC(C)C(=O)NC(C(=O)N1CCCC1C(=O)Nc1cccc2ncccc12)C(C)C (configuration not stated),-,0,0,-,-,0,-,-
COc1ccc(NC(=O)Nc2nnc(-c3ccco3)s2)cc1,0,8.3,1.2,0,0,12,0,9.0
CC(=O)c1ccc(-n2ccnc2)cc1,0,0,0,0,0,0,-,-
Oc1cccc(-c2nnc(-c3cccc(O)c3)nn2)c1,0,11.9,2.3,0,4.1,0,0,16.8
O=C(Nc1ccccc1)c1cn(CCBr)cn1,0,6.8,1.3,0,0,0,0,0
Oc1ccccc1OCc1nc2ccccc2s1,0,7.1,1.4,0,0,11,0,6.2
CCOC(=O)N1N=C(c2ccc(C)cc2)CC1(O)C(F)(F)F (configuration not stated),0,8.1,0,0,4.3,11,0,8.0
Cc1ccc(OCCNC(=O)c2ccc(COc3ccccc3)o2)cc1,0,0,0,0,0,0,-,-
CNC(=S)N/N=C/c1c(C(=O)OC)cnn1-c1ccc(Cl)cc1,-,0,0,-,-,0,-,-
Cc1ccc2c(c1)sc(=NC(=O)c1cccs1)n2C,0,7.9,1.6,0,0,15,0,23
CCC1CCCCN1C(=O)n1ncc(C(O)(c2ccccc2)c2ccccc2)n1 (configuration not stated),-,0,0,-,-,0,-,-
COc1cc2c(cc1NC(=O)C(C)OC(=O)C1CC(=O)N(Cc3ccco3)C1)oc1ccccc12 (configuration not stated),0,8.8,1.5,0,0,0,0,8.0
Cc1c(C(=O)N2CCN(C(=O)c3ccccc3)CC2)oc2ccc(F)cc12,0,0,0,0,0,0,-,-
C/C(N)=C(/C#N)C(=O)CSc1nnnn1-c1ccc(C)cc1,0,7.0,0,0,0,0,0,0
CC(C)c1ccc(/C=N/NC(=O)c2ccccn2)cc1,0,8.3,1.0,0,0,0,0,10
c1ccc(SCc2cc(-c3ccccc3)no2)cc1,0,0,0,0,0,0,-,-
O=c1cccc2n1Cc1cc3ccccc3nc1-2,0,14,0,0,0,0,0,9.7
Cn1c(O)c(N=Nc2ccccc2[N+](=O)[O-])c2ccccc21,0,11,2.6,0,0,11,0,9.0
COCCNC(=O)C[C@H]1CC[C@H]2[C@@H](COc3ccc(NS(=O)(=O)c4ccc(Cl)cc4)cc3C(=O)N2C)O1,-,0,0,0,0,0,-,-
NC(=O)C1CC(=O)N(c2ccc(OCc3ccc(Cl)cc3Cl)cc2)C1 (configuration not stated),0,0,0,0,0,0,-,-
CN(C)S(=O)(=O)c1ccc(C(=O)NCC(=O)Nc2ccc(F)c(F)c2)cc1,0,6.8,0,0,0,0,0,0
Cc1ccc(C(=O)c2c3ccc(C(F)(F)F)cc3[n+]([O-])n2CCC(N)=O)cc1,0,7.8,0,0,0,0,0,0
